# Assay results published in the supplement of paper PMC8975748.
# Structures can show the parent of a compound that is named as a salt.
# Tested on: Saccharomyces cerevisiae BY4741 SeMeCo community
# Test: z-score of subpopulation abundance vs DMSO median, subpopulation auxotrophic for U; higher = larger share of this subpopulation than in DMSO controls
# Details: 10 µM; 24 h; SM minimal medium; subpopulation (auxotrophy): U
# Procedure, shortened: (§1)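 A Saccharomyces cerevisiae BY4741 community carried four plasmids, each restoring one auxotrophy and encoding a distinct fluorescent protein. It was pre-grown overnight to OD600 1.0, diluted to 0.3, and 70 µl was added to 384-well plates acoustically predosed with library drugs (10 µM final), then grown 24 h in minimal SM medium. Cells were paraformaldehyde-fixed and imaged by automated confocal microscopy, with single-auxotroph fluorescent strains setting thresholds and autofluorescence correction. Each subpopulation's abundance was scored as a z-score against the vehicle-well median.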
row,SMILES,z-score of subpopulation abundance
1,Nc1nc(O)c2ncn(CCC(CO)CO)c2n1 [Penciclovir],0.53
2,O=C(N[C@H](CO)[C@H](O)c1ccc([N+](=O)[O-])cc1)C(Cl)Cl [Chloramphenicol],-0.21
3,CCCN1CCCC[C@H]1C(=O)Nc1c(C)cccc1C [Ropivacaine],-0.73
4,Cc1onc(-c2ccccc2)c1-c1ccc(S(N)(=O)=O)cc1 [Valdecoxib],-0.55
5,CN1[C@@H]2CC[C@H]1C[C@@H](OC(=O)c1c[nH]c3ccccc13)C2 [Tropisetron],-0.36
6,CC[C@H]1OC(=O)[C@H](C)[C@@H](O[C@H]2C[C@@](C)(OC)[C@@H](O)[C@H](C)O2)[C@H](C)[C@@H](O[C@@H]2O[C@H](C)C[C@H](N(C)C)[C@H]2O)[C@](C)(O)C[C@@H](C)/C(=N\OCOCCOC)[C@H](C)[C@@H](O)[C@]1(C)O [Roxithromycin],0.31
7,COc1ccccc1N1CCN(CCCNc2cc(=O)n(C)c(=O)n2C)CC1 [Urapidil HCl],1.09
8,O=C(O)c1cc(-c2ccc(F)cc2F)ccc1O [Diflunisal],-2.37
9,C=C[C@H]1CN2CC[C@H]1C[C@H]2[C@H](O)c1ccnc2ccc(OC)cc12 [Quinine HCl Dihydrate],0.16
10,CC(C)Cc1ccc(C(C)C(=O)O)cc1 (stereo unspecified) [Ibuprofen Lysine],-3.65
11,CN(C)CCc1c[nH]c2ccc(C[C@H]3COC(=O)N3)cc12 [Zolmitriptan],-0.08
12,C[C@]12CC[C@@H]3c4ccc(O)cc4C[C@@H](CCCCCCCCC[S+]([O-])CCCC(F)(F)C(F)(F)F)[C@H]3[C@@H]1CC[C@@H]2O (stereo partly specified) [Fulvestrant],-0.43
13,COc1ccc(NS(=O)(=O)c2ccc(N)cc2)nn1 [Sulfamethoxypyridazine],0.12
14,CNCCCN1c2ccccc2CCc2ccccc21 [Desipramine Hydrochloride],-0.08
15,Oc1ccc([C@H]2COc3cc(O)ccc3C2)cc1 [Equol],-0.12
16,CCN(CC)CCOC(=O)c1ccc(N)cc1 [Procaine],1.32

row,SMILES,z-score of subpopulation abundance
1,CCC(C)(Oc1ccc(C2(c3ccc(OC(C)(CC)C(=O)O)cc3)CCCCC2)cc1)C(=O)O (stereo unspecified) [Clinofibrate],0.34
2,COc1cc2c(cc1OC)C(=O)C(CC1CCN(Cc3ccccc3)CC1)C2 (stereo unspecified) [Donepezil],-1.17
3,CCn1cc(C(=O)O)c(=O)c2cc(F)c(N3CCNCC3)nc21 [Enoxacin],-0.4
4,NC(=O)[C@@H]1CC[C@@H]2CN1C(=O)N2OS(=O)(=O)O [Avibactam sodium],0.13
5,CN1[C@@H]2CC[C@H]1C[C@@H](OC(c1ccccc1)c1ccccc1)C2 [Benztropine mesylate],-0.32
6,C#C[C@]1(O)CC[C@H]2[C@@H]3CCC4=CCCC[C@@H]4[C@H]3CC[C@@]21C [Lynestrenol],1.07
7,OC(c1ccccc1)(c1ccccc1)C12CC[N+](CCOCc3ccccc3)(CC1)CC2 [Umeclidinium bromide],-0.23
8,OCc1ccccc1O[C@@H]1O[C@H](CO)[C@@H](O)[C@H](O)[C@H]1O [Salicin],-0.42
9,CN(C)CCc1c[nH]c2ccc(Cn3cncn3)cc12 [Rizatriptan Benzoate],-0.69
10,OCCN(CCO)c1nc(N2CCCCC2)c2nc(N(CCO)CCO)nc(N3CCCCC3)c2n1 [Dipyridamole],-6.98
11,Cn1nnnc1SCC1=C(C(=O)O)N2C(=O)[C@@H](NC(=O)[C@H](OC=O)c3ccccc3)[C@H]2SC1 [Cefamandole nafate],0.1
12,CC(=O)[C@@]1(O)CC[C@H]2[C@@H]3C[C@H](C)C4=CC(=O)CC[C@]4(C)[C@H]3CC[C@@]21C [Medroxyprogesterone],0.2
13,CC[N+](CC)(CC)CC [Tetraethylammonium bromide],1.19
14,CCC1(c2ccccc2)C(=O)NCNC1=O [Primidone],-0.16
15,CCCCOc1cc(C(=O)OCCN(CC)CC)ccc1N [Oxybuprocaine HCl],-0.29
16,C[N+]1(C)[C@@H]2CC[C@H]1C[C@@H](OC(=O)C(O)c1ccccc1)C2 (stereo partly specified) [Homatropine Methylbromide],0.46

# Tested on: Saccharomyces cerevisiae BY4741 SeMeCo community
# Test: z-score of subpopulation abundance vs DMSO median, subpopulation auxotrophic for H; higher = larger share of this subpopulation than in DMSO controls
# Details: 10 µM; 24 h; SM minimal medium; subpopulation (auxotrophy): H
# Procedure, shortened: as §1
row,SMILES,z-score of subpopulation abundance
1,CC(C)NC(=N)NC(=N)Nc1ccc(Cl)cc1 [Proguanil],-0.88
2,Nc1nc(O)c2ncn(CCC(CO)CO)c2n1 [Penciclovir],0.22
3,C=CC(C)(O)CCC=C(C)C (stereo unspecified) [Linalool],-0.37
4,CCCN1CCCC[C@H]1C(=O)Nc1c(C)cccc1C [Ropivacaine],-0.64
5,CN1[C@@H]2CC[C@H]1C[C@@H](OC(=O)c1c[nH]c3ccccc13)C2 [Tropisetron],0.66
6,CC[C@H]1OC(=O)[C@H](C)[C@@H](O[C@H]2C[C@@](C)(OC)[C@@H](O)[C@H](C)O2)[C@H](C)[C@@H](O[C@@H]2O[C@H](C)C[C@H](N(C)C)[C@H]2O)[C@](C)(O)C[C@@H](C)/C(=N\OCOCCOC)[C@H](C)[C@@H](O)[C@]1(C)O [Roxithromycin],0.59
7,COc1ccccc1N1CCN(CCCNc2cc(=O)n(C)c(=O)n2C)CC1 [Urapidil HCl],-0.78
8,C=C[C@H]1CN2CC[C@H]1C[C@H]2[C@H](O)c1ccnc2ccc(OC)cc12 [Quinine HCl Dihydrate],0.07
9,Cc1nc(=O)c2cc(CN(C)c3ccc(C(=O)N[C@@H](CCC(=O)O)C(=O)O)s3)ccc2[nH]1 [Raltitrexed],-0.94
10,CC(C)Cc1ccc(C(C)C(=O)O)cc1 (stereo unspecified) [Ibuprofen Lysine],-0.2
11,CN(C)CCc1c[nH]c2ccc(C[C@H]3COC(=O)N3)cc12 [Zolmitriptan],-0.77
12,C[C@]12CC[C@@H]3c4ccc(O)cc4C[C@@H](CCCCCCCCC[S+]([O-])CCCC(F)(F)C(F)(F)F)[C@H]3[C@@H]1CC[C@@H]2O (stereo partly specified) [Fulvestrant],0.56
13,COc1ccc(NS(=O)(=O)c2ccc(N)cc2)nn1 [Sulfamethoxypyridazine],-0.64
14,CNCCCN1c2ccccc2CCc2ccccc21 [Desipramine Hydrochloride],0.31
15,Cc1[nH]c(=O)c(C#N)cc1-c1ccncc1 [Milrinone],-0.52
16,Cc1ccc(O)c([C@H](CCN(C(C)C)C(C)C)c2ccccc2)c1 [Tolterodine tartrate],-0.19
17,O=C(O)c1cc(/N=N/c2ccc(O)c(C(=O)O)c2)ccc1O [Olsalazine Sodium],-0.62

row,SMILES,z-score of subpopulation abundance
1,CCC(C)(Oc1ccc(C2(c3ccc(OC(C)(CC)C(=O)O)cc3)CCCCC2)cc1)C(=O)O (stereo unspecified) [Clinofibrate],1.7
2,CN(C)[C@@H]1C(=O)C(C(N)=O)=C(O)[C@@]2(O)C(=O)C3=C(O)c4c(O)ccc(Cl)c4[C@@H](O)[C@H]3C[C@@H]12 [Demeclocycline HCl],0.67
3,COc1cc2c(cc1OC)C(=O)C(CC1CCN(Cc3ccccc3)CC1)C2 (stereo unspecified) [Donepezil],-0.21
4,CCn1cc(C(=O)O)c(=O)c2cc(F)c(N3CCNCC3)nc21 [Enoxacin],-0.39
5,NC(=O)[C@@H]1CC[C@@H]2CN1C(=O)N2OS(=O)(=O)O [Avibactam sodium],-0.62
6,C#C[C@]1(O)CC[C@H]2[C@@H]3CCC4=CCCC[C@@H]4[C@H]3CC[C@@]21C [Lynestrenol],0.16
7,CC(C)(C)C(=O)OCOC(=O)[C@@H]1N2C(=O)[C@@H](/N=C/N3CCCCCC3)[C@H]2SC1(C)C [Pivmecillinam hydrochloride],0.1
8,OC(c1ccccc1)(c1ccccc1)C12CC[N+](CCOCc3ccccc3)(CC1)CC2 [Umeclidinium bromide],-0.1
9,OCc1ccccc1O[C@@H]1O[C@H](CO)[C@@H](O)[C@H](O)[C@H]1O [Salicin],-0.5
10,CN(C)CCc1c[nH]c2ccc(Cn3cncn3)cc12 [Rizatriptan Benzoate],0.25
11,OCCN(CCO)c1nc(N2CCCCC2)c2nc(N(CCO)CCO)nc(N3CCCCC3)c2n1 [Dipyridamole],3.18
12,Cn1nnnc1SCC1=C(C(=O)O)N2C(=O)[C@@H](NC(=O)[C@H](OC=O)c3ccccc3)[C@H]2SC1 [Cefamandole nafate],0.14
13,CC(=O)[C@@]1(O)CC[C@H]2[C@@H]3C[C@H](C)C4=CC(=O)CC[C@]4(C)[C@H]3CC[C@@]21C [Medroxyprogesterone],-0.26
14,CC[N+](CC)(CC)CC [Tetraethylammonium bromide],-0.73
15,CCC1(c2ccccc2)C(=O)NCNC1=O [Primidone],-0.52
16,CCCCOc1cc(C(=O)OCCN(CC)CC)ccc1N [Oxybuprocaine HCl],-0.22
17,C[N+]1(C)[C@@H]2CC[C@H]1C[C@@H](OC(=O)C(O)c1ccccc1)C2 (stereo partly specified) [Homatropine Methylbromide],-1.04
